In PubChem BioAssay (NCATS):
“And” between values parts separate entries of the source, which are not always exact repeats. Identical values can stand only once. Records with an inconclusive call do not appear. The source made the active and inactive calls. The call rests on the fitted dose curve; in most records, active means well fitted inhibition curve with a large enough effect; inconclusive means small, poorly fitted or top-dose-only effect; inactive means flat fitted curve, though single readings scatter.

Experiments:
[1] = qHTS profiling for inhibitors of Plasmodium falciparum proliferation (AID 504749);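 further: 0% = DMSO vehicle and full inhibition = artemisinin control; nearly all actives have a fitted effect of over 60% in size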; conditions: P. falciparum in erythrocytes, SYBR Green DNA, 72 h, at 28.7 µM (top of the series)
Method in brief: (§1)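 Fluorescence of SYBR Green-bound parasite DNA, read at 485/535 nm, served as the growth measure. Infected erythrocytes were cultured with compound 72 h; artemisinin (0.29 uM) and DMSO wells defined the normalization range.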

[2] = test system: 3D7; experiment: as above; conditions: P. falciparum in erythrocytes, SYBR Green DNA, 72 h; series mostly up to 28.7 µM
Method in brief: as §1

[3] = test system: 7G8; experiment: as above; conditions: P. falciparum in erythrocytes, SYBR Green DNA, 72 h; series mostly up to 28.7 µM
Method in brief: as §1

[4] = test system: AA1029; experiment: as above; conditions: P. falciparum in erythrocytes, SYBR Green DNA, 72 h; series mostly up to 28.7 µM
Method in brief: as §1

[5] = test system: AS120; experiment: as above; conditions: P. falciparum in erythrocytes, SYBR Green DNA, 72 h; series mostly up to 28.7 µM
Method in brief: as §1

[6] = test system: ATS189; experiment: as above; conditions: P. falciparum in erythrocytes, SYBR Green DNA, 72 h; series mostly up to 28.7 µM
Method in brief: as §1

[7] = test system: ATS95; experiment: as above; conditions: P. falciparum in erythrocytes, SYBR Green DNA, 72 h; series mostly up to 28.7 µM
Method in brief: as §1

[8] = test system: C2A; experiment: as above; conditions: P. falciparum in erythrocytes, SYBR Green DNA, 72 h; series mostly up to 28.7 µM
Method in brief: as §1

[9] = test system: CP185; experiment: as above; conditions: P. falciparum in erythrocytes, SYBR Green DNA, 72 h; series mostly up to 28.7 µM
Method in brief: as §1

[10] = test system: CP191; experiment: as above; conditions: P. falciparum in erythrocytes, SYBR Green DNA, 72 h; series mostly up to 28.7 µM
Method in brief: as §1

CC(C)(O)C1C2OC(=O)C1C1(O)CC3OC34C(=O)OC2C14C (stereo not drawn)
inactive: activity, negative = inhibition ([1]; parasite line A) 13.7% | activity, negative = inhibition ([1]; parasite line B) 0.0355% | Potency [2] | Potency [3] | Potency [4] | Potency [5] | Potency [6] | Potency [7] | Potency [8] | Potency [9] | Potency [10]

CC(=O)OC1CN2CCC1CC2 (stereo not drawn)
inactive: activity, negative = inhibition ([1]; parasite line A) -1.93% | activity, negative = inhibition ([1]; parasite line B) 13.1% | Potency [2] | Potency [3] | Potency [4] | Potency [5] | Potency [6] | Potency [7] | Potency [8] | Potency [9] | Potency [10]

c1csc(C2(N3CCCCC3)CCCCC2)c1
inactive: activity, negative = inhibition ([1]; parasite line A) -2.88% | activity, negative = inhibition ([1]; parasite line B) 1.73% | Potency [2] | Potency [3] | Potency [4] | Potency [5] | Potency [6] | Potency [7] | Potency [8] | Potency [9] | Potency [10]

COC([CH2][Hg])CNC(=O)c1ccccc1OCC(=O)O (stereo not drawn)
inactive: activity, negative = inhibition ([1]; parasite line A) 6.16% | activity, negative = inhibition ([1]; parasite line B) 2.49% | Potency [2] | Potency [3] | Potency [4] | Potency [5] | Potency [6] | Potency [7] | Potency [8] | Potency [9] | Potency [10]

O=c1[nH]cc(N(CCCl)CCCl)c(=O)[nH]1
inactive: activity, negative = inhibition ([1]; parasite line A) -0.577% | activity, negative = inhibition ([1]; parasite line B) -4.63% | Potency [2] | Potency [3] | Potency [4] | Potency [5] | Potency [6] | Potency [7] | Potency [8] | Potency [9] | Potency [10]

O=C(CS(=O)C(c1ccccc1)c1ccccc1)NO (stereo not drawn)
inactive: activity, negative = inhibition ([1]; parasite line A) -13.7% | activity, negative = inhibition ([1]; parasite line B) 0.0253% | Potency [2] | Potency [3] | Potency [4] | Potency [5] | Potency [6] | Potency [7] | Potency [8] | Potency [9] | Potency [10]

CC(=O)OO
inactive: activity, negative = inhibition ([1]; parasite line A) 5.76% | activity, negative = inhibition ([1]; parasite line B) 13% | Potency [2] | Potency [3] | Potency [4] | Potency [5] | Potency [6] | Potency [7] | Potency [8] | Potency [9] | Potency [10]

C[C@H]1CC[C@@H]2[C@@H](C)[C@H]3[C@H](C[C@H]4[C@@H]5CC=C6CC(O[C@@H]7O[C@H](CO)[C@H](O)[C@H](O[C@@H]8O[C@H](CO)[C@@H](O)[C@H](O)[C@H]8O)[C@H]7O[C@H]7O[C@@H](C)[C@H](O)[C@@H](O)[C@H]7O)CC[C@]6(C)[C@H]5CC[C@]34C)N2C1 (stereo partly drawn)
inactive: activity, negative = inhibition ([1]; parasite line A) -2.66% | activity, negative = inhibition ([1]; parasite line B) 12% | Potency [2] | Potency [3] | Potency [4] | Potency [5] | Potency [6] | Potency [7] | Potency [8] | Potency [9] | Potency [10]

CC(N)Cc1ccc(O)cc1 (stereo not drawn)
inactive: activity, negative = inhibition ([1]; parasite line A) -0.875% | activity, negative = inhibition ([1]; parasite line B) 1.76% | Potency [2] | Potency [3] | Potency [4] | Potency [5] | Potency [6] | Potency [7] | Potency [8] | Potency [9] | Potency [10]

CN1c2ccccc2C(NCCCCCCC(=O)O)c2ccc(Cl)cc2S1(=O)=O (stereo not drawn)
inactive: activity, negative = inhibition ([1]; parasite line A) 2.2% | activity, negative = inhibition ([1]; parasite line B) -5.71% | Potency [2] | Potency [3] | Potency [4] | Potency [5] | Potency [6] | Potency [7] | Potency [8] | Potency [9] | Potency [10]

[O]=[Cr](=[O])([OH])[O][Cr](=[O])(=[O])[OH]
inactive: activity, negative = inhibition ([1]; parasite line A) -8.13% and -2.73% | activity, negative = inhibition ([1]; parasite line B) -2.72% and -3.46% | Potency [2] | Potency [3] | Potency [4] | Potency [5] | Potency [6] | Potency [7] | Potency [8] | Potency [9] | Potency [10]

C[C@]12CCC(=O)C[C@@H]1CC[C@@H]1[C@@H]2CC[C@]2(C)[C@@H](O)CC[C@@H]12
inactive: activity, negative = inhibition ([1]; parasite line A) -12.4% | activity, negative = inhibition ([1]; parasite line B) 4.65% | Potency [2] | Potency [3] | Potency [4] | Potency [5] | Potency [6] | Potency [7] | Potency [8] | Potency [9] | Potency [10]

O=C1CC[C@@]2(O)C3Cc4ccc(O)c5c4C2(CCN3CC2CC2)[C@H]1O5 (stereo partly drawn)
inactive: activity, negative = inhibition ([1]; parasite line A) 9.65% | activity, negative = inhibition ([1]; parasite line B) 8.16% | Potency [2] | Potency [3] | Potency [4] | Potency [5] | Potency [6] | Potency [7] | Potency [8] | Potency [9] | Potency [10]

O=C(OCCN1CCCCC1)C(O)(c1ccccc1)c1ccccc1
inactive: activity, negative = inhibition ([1]; parasite line A) 8.26% | activity, negative = inhibition ([1]; parasite line B) -1.95% | Potency [2] | Potency [3] | Potency [4] | Potency [5] | Potency [6] | Potency [7] | Potency [8] | Potency [9] | Potency [10]

C=CCN=C=S
inactive: activity, negative = inhibition ([1]; parasite line A) -3.28% | activity, negative = inhibition ([1]; parasite line B) 7.56% | Potency [2] | Potency [3] | Potency [4] | Potency [5] | Potency [6] | Potency [7] | Potency [8] | Potency [9] | Potency [10]

COCC(C)N(C(=O)CCl)c1c(C)csc1C (stereo not drawn)
inactive: activity, negative = inhibition ([1]; parasite line A) 7.86% | activity, negative = inhibition ([1]; parasite line B) -2.46% | Potency [2] | Potency [3] | Potency [4] | Potency [5] | Potency [6] | Potency [7] | Potency [8] | Potency [9] | Potency [10]

O=P(O)(O)C(Cl)(Cl)P(=O)(O)O
inactive: activity, negative = inhibition ([1]; parasite line A) 6.37% | activity, negative = inhibition ([1]; parasite line B) 14% | Potency [2] | Potency [3] | Potency [4] | Potency [5] | Potency [6] | Potency [7] | Potency [8] | Potency [9] | Potency [10]

O[C@H]1[C@H]2[C@H](O)CCCN2C[C@H]1O
inactive: activity, negative = inhibition ([1]; parasite line A) 9.76% | activity, negative = inhibition ([1]; parasite line B) 2.41% | Potency [2] | Potency [3] | Potency [4] | Potency [5] | Potency [6] | Potency [7] | Potency [8] | Potency [9] | Potency [10]
